Article PMC5700166

Each sequence was assayed against T1, GST-Nv-NF-kB (Ser allele) (Nematostella vectensis, UniProt A7UNT2 2-411) (assay: protein-binding microarray (PBM); PBM: ~300 nM protein, 6 mM HEPES pH 7.8, 80 mM KCl, 0.5 mM EDTA, 0.5 mM EGTA, 6% glycerol, 35 ng/ul poly-dIdC, 1% milk, 1 h, room temperature; Ap Aiptasia and Nv Nematostella (sea anemones) / Co Capsaspora / Aq Amphimedon (sponge) / Dm Drosophila / Hu human; RHD is the Rel homology domain; high values mean tight binding). Conditions: dsDNA, one strand shown.
T1 sequence: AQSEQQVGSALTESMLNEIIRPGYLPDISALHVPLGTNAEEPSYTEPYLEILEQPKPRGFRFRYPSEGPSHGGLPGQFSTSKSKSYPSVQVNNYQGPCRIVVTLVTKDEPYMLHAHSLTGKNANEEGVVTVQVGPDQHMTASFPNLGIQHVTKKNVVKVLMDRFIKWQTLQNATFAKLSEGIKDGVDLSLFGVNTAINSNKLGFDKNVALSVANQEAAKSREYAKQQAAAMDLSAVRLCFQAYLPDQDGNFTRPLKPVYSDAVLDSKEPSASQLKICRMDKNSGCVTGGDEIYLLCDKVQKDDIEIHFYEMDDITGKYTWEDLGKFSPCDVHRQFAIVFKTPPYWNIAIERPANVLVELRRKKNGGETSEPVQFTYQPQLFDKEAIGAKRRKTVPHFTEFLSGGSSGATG

Sequence | binding signal [z-score]
CCGATTAACATCAGGGGACGTTATGATGTTAATCGGGTCTTGATTCGCTTGACGCTGCTG | 4.91
CCGATTAACATCACATACCTACCTGATGTTAATCGGGTCTTGATTCGCTTGACGCTGCTG | 1.21
CCGATTAACATCAAGGAACCCCCTGATGTTAATCGGGTCTTGATTCGCTTGACGCTGCTG | 6.23
CCGATTAACATCACAGCCCCCCCTGATGTTAATCGGGTCTTGATTCGCTTGACGCTGCTG | 3.62
CCGATTAACATCAGTTGTCCCGCTGATGTTAATCGGGTCTTGATTCGCTTGACGCTGCTG | 1.42
CCGATTAACATCAGAGATCCCCCTGATGTTAATCGGGTCTTGATTCGCTTGACGCTGCTG | 6.44
CCGATTAACATCATTTCCGGAAATGATGTTAATCGGGTCTTGATTCGCTTGACGCTGCTG | 1.02
CCGATTAACATCAAACCTTCCCCTGATGTTAATCGGGTCTTGATTCGCTTGACGCTGCTG | 5.79
CCGATTAACATCAAAAAAACCCTTGATGTTAATCGGGTCTTGATTCGCTTGACGCTGCTG | 5.27
CCGATTAACATCACCTCCCCCCCTGATGTTAATCGGGTCTTGATTCGCTTGACGCTGCTG | 4.34
CCGATTAACATCACCCCCTCCCCTGATGTTAATCGGGTCTTGATTCGCTTGACGCTGCTG | 3.78
CCGATTAACATCAGGGGGGAGACTGATGTTAATCGGGTCTTGATTCGCTTGACGCTGCTG | 5.69
CCGATTAACATCAAGGGGGGAGATGATGTTAATCGGGTCTTGATTCGCTTGACGCTGCTG | 4.86
CCGATTAACATCAATAAAATCCCTGATGTTAATCGGGTCTTGATTCGCTTGACGCTGCTG | 4.09
CCGATTAACATCAAAAAATCACCTGATGTTAATCGGGTCTTGATTCGCTTGACGCTGCTG | 5.57
CCGATTAACATCAAAATTCCCTGTGATGTTAATCGGGTCTTGATTCGCTTGACGCTGCTG | 6.24
CCGATTAACATCACCCCGCCCCCTGATGTTAATCGGGTCTTGATTCGCTTGACGCTGCTG | 3.65
CCGATTAACATCAGTACCGCGAATGATGTTAATCGGGTCTTGATTCGCTTGACGCTGCTG | 1.29
CCGATTAACATCACGGAAAAACCTGATGTTAATCGGGTCTTGATTCGCTTGACGCTGCTG | 1.31
CCGATTAACATCAGGAACTCCCCTGATGTTAATCGGGTCTTGATTCGCTTGACGCTGCTG | 5.51

Sequence | binding signal [z-score]
CCGATTAACATCAGGGGGAACAATGATGTTAATCGGGTCTTGATTCGCTTGACGCTGCTG | 6.27
CCGATTAACATCAAAAAACCCCGTGATGTTAATCGGGTCTTGATTCGCTTGACGCTGCTG | 6.46
CCGATTAACATCAAAAATATTCCTGATGTTAATCGGGTCTTGATTCGCTTGACGCTGCTG | 1.03
CCGATTAACATCAAGGGGGGGGGTGATGTTAATCGGGTCTTGATTCGCTTGACGCTGCTG | 4.84
CCGATTAACATCAGGGGGTTCACTGATGTTAATCGGGTCTTGATTCGCTTGACGCTGCTG | 4.69
CCGATTAACATCAAATTGGGAAATGATGTTAATCGGGTCTTGATTCGCTTGACGCTGCTG | 2.19
CCGATTAACATCAATCCACCCCCTGATGTTAATCGGGTCTTGATTCGCTTGACGCTGCTG | 3.94
CCGATTAACATCAAGGGGGGGGCTGATGTTAATCGGGTCTTGATTCGCTTGACGCTGCTG | 3.66
CCGATTAACATCAAAACACCCCTTGATGTTAATCGGGTCTTGATTCGCTTGACGCTGCTG | 2.64
CCGATTAACATCAGACCCCCCCCTGATGTTAATCGGGTCTTGATTCGCTTGACGCTGCTG | 3.56
CCGATTAACATCAGGGGGGGGAATGATGTTAATCGGGTCTTGATTCGCTTGACGCTGCTG | 6.53
CCGATTAACATCACGGGGTTTTCTGATGTTAATCGGGTCTTGATTCGCTTGACGCTGCTG | 5.22
CCGATTAACATCAAGGGGGGGATTGATGTTAATCGGGTCTTGATTCGCTTGACGCTGCTG | 6.32
CCGATTAACATCATACTTCCCCATGATGTTAATCGGGTCTTGATTCGCTTGACGCTGCTG | 6.52
CCGATTAACATCAACAACCCCCCTGATGTTAATCGGGTCTTGATTCGCTTGACGCTGCTG | 5.06
CCGATTAACATCAGATAACCCCCTGATGTTAATCGGGTCTTGATTCGCTTGACGCTGCTG | 5.95
CCGATTAACATCAAGAAAATCCCTGATGTTAATCGGGTCTTGATTCGCTTGACGCTGCTG | 4.75
CCGATTAACATCAAAATTCCCGTTGATGTTAATCGGGTCTTGATTCGCTTGACGCTGCTG | 6.44
CCGATTAACATCAAGGGGGGACTTGATGTTAATCGGGTCTTGATTCGCTTGACGCTGCTG | 4.99
